High-throughput results as filed in PubChem BioAssay.
ATG4B inhibitor: blocks human ATG4B protease cleavage of LC3 substrate | Q9Y4P1 | ATG4B cleavage of LC3-PLA2, NBD-HPC fluorescence, 1 h | inhibition, % at 8.33 µM | 340,000 tested, 0.51% active; in the data active means inhibition above about 40%
CHRM1 antagonist: human CHRM1 antagonism. CHO-K1 hM1, Fluo-8 calcium fluorescence, ACh EC80 antagonist. inhibition, % at 3 µM. 360,000 tested, 1.3% active;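 active means percent inhibition above its own plate's cutoff, namely the mean of that plate's compound wells plus 3 SD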;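 further: peak over basal fluorescence ratio during 140 s after agonist addition; 0% = ACh EC80 plus DMSO and 100% = DMSO alone without agonist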
Target sequence (P11229 whole entry, looked up): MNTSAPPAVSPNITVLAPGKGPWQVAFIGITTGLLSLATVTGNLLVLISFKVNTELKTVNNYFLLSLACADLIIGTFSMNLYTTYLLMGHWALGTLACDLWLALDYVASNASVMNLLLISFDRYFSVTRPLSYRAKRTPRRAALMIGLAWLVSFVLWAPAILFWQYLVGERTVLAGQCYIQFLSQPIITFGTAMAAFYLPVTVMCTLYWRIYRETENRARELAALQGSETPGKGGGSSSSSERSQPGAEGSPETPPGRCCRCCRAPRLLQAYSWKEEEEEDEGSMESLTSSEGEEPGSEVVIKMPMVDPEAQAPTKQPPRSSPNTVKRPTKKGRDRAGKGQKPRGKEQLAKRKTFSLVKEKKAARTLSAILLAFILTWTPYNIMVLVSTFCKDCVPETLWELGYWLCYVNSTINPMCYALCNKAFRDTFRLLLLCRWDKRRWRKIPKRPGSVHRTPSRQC
CHRM1 PAM: positive allosteric modulators of human M1 muscarinic receptor. 360,000 tested, 0.088% active. CHO-K1 hM1, Fluo-8 calcium fluorescence, ACh EC20; 0% = ACh EC20, 100% = maximal ACh. P11229. activation, % at 3 µM. AID 588819; in the data active means activation above about 19%, passing the limit was not always enough
CHRM1 agonist: human M1 muscarinic receptor agonism | activation, % at 3 µM | CHO-K1 hM1, Fluo-8 calcium fluorescence, agonist mode; 0% DMSO, 100% acetylcholine EC100 | P11229 | AID 588814 | 360,000 tested, 0.33% active;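 active means activation above the run's mean compound activation plus 3 SD, cut at about 16% in these data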;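 further: peak over basal fluorescence ratio within a 140 s kinetic read after compound addition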
SKN-1 block: inhibitors of C. elegans SKN-1; C. elegans VP596 Pgst-4::GFP/RFP ratio, acrylamide-induced, 24 h; inhibition, % at 21.8 µM; 360,000 tested, 0.49% active;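 active means interference check ratio from 0.5 to 1.5 plus GFP to RFP signal ratio inhibition reaching or exceeding a fixed threshold, cut at about 30% in these data, passing the limit was not always enough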
Myeloid diff 2: myeloid differentiation induction; 360,000 tested, 1% active; ER-HoxA9 myeloid progenitors, lysozyme-GFP differentiation, flow cytometry; AID 624256; calls only at 10 µM;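 active means normalized GFP-positive differentiation at or above the plate's own cutoff, the solvent-only control mean plus 3 SD; inconclusive means no clear call, values can overlap the other calls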;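 further: cells exposed to compound for four days before flow analysis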
* = called active by the depositor; i = inactive; ? = inconclusive; / = no result given; + = active, no number. A selection: hits, their analogues and other compounds. The true share with any hit is near 3.5%.

SMILES	ATG4B inhibitor	CHRM1 antagonist	CHRM1 PAM	CHRM1 agonist	SKN-1 block	Myeloid diff 2
O=[N+]([O-])c1ccc(S(=O)(=O)Nc2ccncc2)cc1	-9.5	-7.0	1.7	-4.4	5.9	/
CCCCCn1c(NC(=O)c2ccco2)c(S(=O)(=O)c2ccc(C)cc2)c2nc3ccccc3nc21	23.1	-3.3	1.6	-2.4	-1.3	+
Cc1cc2oc(C(=O)NCC(c3ccco3)N3CCCC3)c(C)c2cc1C (stereo not given)	/	-7.7	9.2	-7.1	-7.8	i
O=[N+]([O-])c1cccc(CN2CCCCCC2)c1	11.3	-8.8	8.4	-9.3	-6.2	i
O=C(N/N=C/c1cccs1)c1ccc2nc[nH]c2c1	-9.0	35.4*	-11.3	0.1	-3.2	i
Cc1ccc(O)c(-c2cc(-c3cccc(F)c3)n[nH]2)c1	4.5	-12.6	5.0	-2.3	37.0*	i
c1nc2n(n1)C1=C(CCCC1)C1(CCCCC1)N2	-0.4	4.0	1.3	-5.2	14.4	i
CC(=O)N1CCN(Cc2nc3cc(NC(=O)Cn4nc(C)c5ccccc5c4=O)ccc3n2C)CC1	3.7	-9.7	2.0	-12.9	8.2	i
Cc1ccc(C2C3CN(C(C)C)CC=C3C(C#N)=C(N)C2(C#N)C#N)cc1 (stereo not given)	-10.8	10.3	-17.6	-1.6	14.0	+
O=C(O)Cc1ccc(NC(=O)c2ccc(NC(=O)C3CC3)cc2)cc1	-1.2	-13.2	11.7	-0.6	-20.5	i
COc1ccc(-c2csc(NC(=O)CCS(=O)(=O)c3ccccc3)n2)c(OC)c1	-2.8	6.2	-6.5	1.3	3.3	+
CCCOc1ccc(OCCN2CCCC(C)C2)cc1 (stereo not given)	-4.0	28.3*	-23.4	-7.2	10.2	i
COc1cccc(NS(=O)(=O)c2ccc(-n3cccn3)cc2)c1	-9.9	43.9*	-17.5	3.7	2.4	i
O=C(c1ccco1)N1CCCC(c2nc3c(nnn3Cc3ccc(F)cc3)c(=O)[nH]2)C1 (stereo not given)	-1.9	13.8	-6.8	-3.5	16.2	i
CC(C)[C@H](NC(=O)N1CCn2c1nc1ccccc12)C(=O)N[C@H](C(=O)O)c1ccccc1	-4.0	-19.4	15.0	2.9	1.0	i
O=C(NNC(=O)c1ccccc1F)c1ccc(-n2cncn2)c([N+](=O)[O-])c1	-9.1	35.5*	-12.3	0.5	-9.4	i
Cn1c(N2CCOCC2)c(C#N)c2ccccc21	6.3	-16.0	13.8	-3.7	10.6	i
O=C(/C=C\Nc1cccc(F)c1)c1cccs1	-8.1	-8.7	1.1	-4.3	69.1*	i
CCOC1=C2[C@H](c3cccs3)N(S(=O)(=O)c3ccc(C)cc3)C[C@H]2n2c(=O)n(-c3ccccc3)c(=O)n2C1	/	-12.5	6.5	4.6	5.5	i
O=C(O)c1ccc(CSc2nc3ccc(NC(=O)c4ccccc4C(=O)O)cc3s2)cc1	37.3	-8.7	1.3	-6.2	7.3	i
O=C(N/N=C\c1ccncc1)c1ccc(Br)s1	-3.1	-9.9	7.7	-0.8	41.2*	i
NCCC(=O)N1c2ccccc2Sc2ccc(Cl)cc21	2.2	91.1*	-29.6	-8.1	4.9	i
OCCN(Cc1cccnc1)Cc1ccccn1	1.4	58.7*	-28.7	-8.5	4.3	i
CSc1cccc(NC(=O)c2cccc3cccnc23)c1	-11.4	-6.4	0.0	-6.3	65.2*	i
NS(=O)(=O)c1ccc(CCNC(=O)c2ccc(OCC3CCCO3)cc2)cc1 (stereo not given)	-3.2	-6.8	3.1	-1.7	-0.8	i
SMILES	ATG4B inhibitor	CHRM1 antagonist	CHRM1 PAM	CHRM1 agonist	SKN-1 block	Myeloid diff 2
Brc1ccc(CSc2nnc(-c3cccnc3)o2)cc1	4.4	-3.2	1.7	-8.9	43.3*	i
COc1ccc(C2(c3ccc(OC)cc3)NC(=O)N(CC(=O)NC3CCCC3)C2=O)cc1	-3.7	3.7	2.9	1.2	5.4	i
CCOC(=O)c1[nH]c2ccccc2c1CCCN1C(=O)c2ccccc2C1=O	15.7	89.0*	-18.1	-2.0	-14.4	i
O=C(O)CCCN1C(=O)/C(=C/c2ccc(-c3nc4ccccc4s3)o2)SC1=S	-5.5	-0.8	10.2	5.0	33.1	/
CCCCN(C)C(=O)c1ccc2c(c1)N(CC)C(=O)c1ccccc1S2=O (stereo not given)	-2.8	23.4	-19.1	-9.7	8.7	i
CCOc1ccc(NC(=O)CN(C)C(=O)c2cc(S(=O)(=O)N3CCCCCC3)ccc2OC)cc1OCC	-5.8	1.5	0.9	-6.7	3.3	i
C#CCNC(=O)C1=C[C@H](C2CC2)C[C@H](OCCCCO)O1	-6.5	2.4	3.7	-2.0	19.4	i
COc1cccc(NC(=O)CN(C)C(=O)c2cc(-c3ccccc3)nc3ccccc23)c1	-7.3	15.7	-3.5	-1.2	7.2	i
CC(C)c1ccc(C(=O)OCC(=O)c2c(N)n(C)c(=O)n(C)c2=O)cc1	-4.1	-10.0	8.9	8.6	-2.2	i
O=C(O)c1ccc(S(=O)(=O)N2CCN(c3ccccn3)CC2)cc1	0.4	-16.6	8.4	-2.7	24.5	i
CCCOc1cccc(-c2nn(-c3ccccc3)cc2/C=C(\C#N)C(=O)NCCCn2ccnc2)c1	-30.9	7.4	-0.2	-8.5	7.6	+
CCC(C)NCCOCCOc1ccc(Cl)cc1Br (stereo not given)	-3.3	42.1*	-22.3	-7.5	-2.0	i
CC(C)[C@H](NC(=O)c1c(F)cccc1F)C(=O)OCC(=O)NC(=O)NC1CCCC1	-2.3	-7.3	3.6	0.7	-4.7	i
Cc1cc(C(=O)COC(=O)/C=C/c2cccc(Br)c2)c(C)n1C	33.3	25.3	-8.7	-1.9	6.3	i
CC1(C)N=C(N)N=C(N)N1c1ccc(Oc2ccc(Cl)cc2)c(Cl)c1	7.8	54.9*	-27.3	-9.3	17.4	?
Nc1cccc(N2C(=O)c3cccc4c(N)ccc(c34)C2=O)c1	-36.8	13.8	-13.8	44.5*	-22.4	+
Cc1cc(-c2nnc(-c3cccc(Cl)c3)o2)no1	-1.9	-8.8	12.6	6.3	7.1	i
CCOC(=O)Cn1c2c(c(=N)c3c1CCC3)CCC2	-2.3	-0.2	2.4	-4.9	9.4	i
COc1cc(/C=C2/C(C)=C(C#N)c3nc(N)c(C#N)c(C)c32)ccc1OCC(=O)O	5.0	/	/	/	/	/
CCn1cc([N+](=O)[O-])c(C(=O)N2CCCC2)n1	-4.2	-11.8	8.2	-4.3	1.2	+
CCCn1c(N)c(C(c2ccc(OC)cc2)N2CCN(c3ccccc3)CC2)c(=O)[nH]c1=O (stereo not given)	1.2	6.5	-3.7	-0.6	37.6*	i
